# Test results from PMC5349851, “Combinatorial bZIP dimers display complex DNA-binding specificity landscapes”.
# Tests used:
# Test in all cases: SELEX-seq (CSI, HT-SELEX, round 3); SELEX-seq: 1x PBS (10 mM phosphate, 137 mM NaCl, 2.7 mM KCl) pH 7.6, 2.5 mM DTT, 50 ng/ul poly dI-dC, 0.1% BSA, 50 nM biotinylated bZIP (1:3 with partner for heterodimers), 100 nM library, room temperature, 1 h, 3 rounds; high values mean tight binding
# Conditions in all cases: protein: recombinant;recombinant; copies: 1;1; dsDNA, one strand shown
# JUNB;BATF2 = target: T1, JUNB;BATF2 (Homo sapiens;Homo sapiens, UniProt P17275;Q8N1L9 259-332;8-85, |)
# T1 sequence 1: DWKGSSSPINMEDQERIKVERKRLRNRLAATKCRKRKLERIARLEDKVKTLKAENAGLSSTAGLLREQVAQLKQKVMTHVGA
# T1 sequence 2: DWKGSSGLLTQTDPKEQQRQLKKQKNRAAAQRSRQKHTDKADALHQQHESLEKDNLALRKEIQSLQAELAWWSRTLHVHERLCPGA
# JUNB;CREBZF = target: T2, JUNB;CREBZF (Homo sapiens;Homo sapiens, UniProt P17275;Q9NS37 259-332;195-272, |)
# T2 sequence 1: T1 sequence 1
# T2 sequence 2: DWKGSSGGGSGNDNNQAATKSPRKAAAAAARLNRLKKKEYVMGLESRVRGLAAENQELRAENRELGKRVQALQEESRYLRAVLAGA
# BATF;HLF = target: T3, BATF;HLF (Homo sapiens;Homo sapiens, UniProt Q16520;Q16534 17-90;216-293, |)
# T3 sequence 1: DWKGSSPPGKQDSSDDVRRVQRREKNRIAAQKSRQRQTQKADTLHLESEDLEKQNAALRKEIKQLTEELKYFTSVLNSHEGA
# T3 sequence 2: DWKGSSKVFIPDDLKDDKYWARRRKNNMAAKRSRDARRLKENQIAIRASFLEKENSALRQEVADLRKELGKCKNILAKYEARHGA
# BATF;NFIL3 = target: T4, BATF;NFIL3 (Homo sapiens;Homo sapiens, UniProt Q16520;Q16649 17-90;64-134, |)
# T4 sequence 1: T3 sequence 1
# T4 sequence 2: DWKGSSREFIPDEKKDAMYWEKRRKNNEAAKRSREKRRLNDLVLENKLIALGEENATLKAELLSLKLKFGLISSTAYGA
# FOSL1;CEBPE = target: T5, FOSL1;CEBPE (Homo sapiens;Homo sapiens, UniProt P15407;Q15744 96-169;195-267, |)
# T5 sequence 1: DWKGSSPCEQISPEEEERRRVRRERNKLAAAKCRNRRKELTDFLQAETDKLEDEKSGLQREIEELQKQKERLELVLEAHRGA
# T5 sequence 2: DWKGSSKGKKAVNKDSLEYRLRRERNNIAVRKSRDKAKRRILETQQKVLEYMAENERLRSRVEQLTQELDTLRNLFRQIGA
# FOSL1;FOSL1 = target: T6, FOSL1;FOSL1 (Homo sapiens;Homo sapiens, UniProt P15407;P15407 96-169;96-169, |)
# T6 sequence 1: T5 sequence 1
# T6 sequence 2: T5 sequence 1
# FOSL1;NFE2 = target: T7, FOSL1;NFE2 (Homo sapiens;Homo sapiens, UniProt P15407;Q16621 96-169;221-337, |)
# T7 sequence 1: T5 sequence 1
# T7 sequence 2: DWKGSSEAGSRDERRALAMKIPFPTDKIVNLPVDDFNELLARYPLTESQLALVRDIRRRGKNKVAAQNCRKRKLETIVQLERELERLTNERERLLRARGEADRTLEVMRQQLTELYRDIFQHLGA
# FOS;BATF = FOS;BATF (Homo sapiens;Homo sapiens, UniProt P01100;Q16520 128-201;17-90, |)
# FOS;FOSL1 = FOS;FOSL1 (Homo sapiens;Homo sapiens, UniProt P01100;P15407 128-201;96-169, |)
# FOS;NFE2 = FOS;NFE2 (Homo sapiens;Homo sapiens, UniProt P01100;Q16621 128-201;221-337, |)
# FOS;NFE2L1 = FOS;NFE2L1 (Homo sapiens;Homo sapiens, UniProt P01100;Q14494 128-201;609-725, |)
# FOS;MAFB = FOS;MAFB (Homo sapiens;Homo sapiens, UniProt P01100;Q9Y5Q3 128-201;212-305, |)
# FOS;BATF2 = FOS;BATF2 (Homo sapiens;Homo sapiens, UniProt P01100;Q8N1L9 128-201;8-85, |)
# FOS;CREB3 = FOS;CREB3 (Homo sapiens;Homo sapiens, UniProt P01100;O43889 128-201;141-221, |)
# FOS;CREB3L3 = FOS;CREB3L3 (Homo sapiens;Homo sapiens, UniProt P01100;Q68CJ9 128-201;234-311, |)
# ATF5;CEBPE = target: T8, ATF5;CEBPE (Homo sapiens;Homo sapiens, UniProt Q9Y2D1;Q15744 199-275;195-267, |)
# T8 sequence 1: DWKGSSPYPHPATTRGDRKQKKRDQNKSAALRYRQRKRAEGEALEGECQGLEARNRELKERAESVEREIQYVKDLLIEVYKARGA
# T8 sequence 2: T5 sequence 2
# ATF5;JUNB = target: T9, ATF5;JUNB (Homo sapiens;Homo sapiens, UniProt Q9Y2D1;P17275 199-275;259-332, |)
# T9 sequence 1: T8 sequence 1
# T9 sequence 2: T1 sequence 1
# ATF5;BATF = target: T10, ATF5;BATF (Homo sapiens;Homo sapiens, UniProt Q9Y2D1;Q16520 199-275;17-90, |)
# T10 sequence 1: T8 sequence 1
# T10 sequence 2: T3 sequence 1
# ATF5;FOS = ATF5;FOS (Homo sapiens;Homo sapiens, UniProt Q9Y2D1;P01100 199-275;128-201, |)
# ATF5;CREB3L1 = target: T11, ATF5;CREB3L1 (Homo sapiens;Homo sapiens, UniProt Q9Y2D1;Q96BA8 199-275;281-358, |)
# T11 sequence 1: T8 sequence 1
# T11 sequence 2: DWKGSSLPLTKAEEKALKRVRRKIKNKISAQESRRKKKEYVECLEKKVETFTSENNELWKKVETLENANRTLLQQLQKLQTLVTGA
# Sequence of FOS;CREB3 (P01100 other isoform, or with tags, fused parts or gaps |, chain 1 of 2): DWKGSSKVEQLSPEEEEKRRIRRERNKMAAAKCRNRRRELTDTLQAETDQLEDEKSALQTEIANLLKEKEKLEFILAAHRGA
# Sequence of FOS;CREB3 (O43889 other isoform, or with tags, fused parts or gaps |, chain 2 of 2): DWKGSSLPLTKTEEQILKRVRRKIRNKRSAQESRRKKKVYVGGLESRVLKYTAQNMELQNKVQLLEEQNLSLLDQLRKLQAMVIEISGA
# Sequence of FOS;BATF (P01100 other isoform, or with tags, fused parts or gaps |, chain 1 of 2, one chain of several): as the sequence (P01100 other isoform, or with tags, fused parts or gaps |, chain 1 of 2) above
# Sequence of FOS;FOSL1 (P01100 other isoform, or with tags, fused parts or gaps |): as the sequence (P01100 other isoform, or with tags, fused parts or gaps |, chain 1 of 2) above
# Sequence of FOS;MAFB (P01100 other isoform, or with tags, fused parts or gaps |, chain 1 of 2): as above
# Sequence of FOS;MAFB (Q9Y5Q3 other isoform, or with tags, fused parts or gaps |, chain 2 of 2): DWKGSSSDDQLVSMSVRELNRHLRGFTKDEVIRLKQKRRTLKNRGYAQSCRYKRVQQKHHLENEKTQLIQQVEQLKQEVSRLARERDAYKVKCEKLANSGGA
# Sequence of FOS;NFE2 (P01100 other isoform, or with tags, fused parts or gaps |): as the sequence (P01100 other isoform, or with tags, fused parts or gaps |, chain 1 of 2) above
# Sequence of ATF5;FOS (P01100 other isoform, or with tags, fused parts or gaps |): as the sequence (P01100 other isoform, or with tags, fused parts or gaps |, chain 1 of 2) above
# Sequence of FOS;CREB3L3 (P01100 other isoform, or with tags, fused parts or gaps |, chain 1 of 2): as above
# Sequence of FOS;CREB3L3 (Q68CJ9 other isoform, or with tags, fused parts or gaps |, chain 2 of 2): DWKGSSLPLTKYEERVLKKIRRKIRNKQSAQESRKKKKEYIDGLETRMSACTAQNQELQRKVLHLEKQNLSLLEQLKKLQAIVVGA
# Sequence of FOS;BATF2 (P01100 other isoform, or with tags, fused parts or gaps |): as the sequence (P01100 other isoform, or with tags, fused parts or gaps |, chain 1 of 2) above
# Sequence of FOS;NFE2L1 (P01100 other isoform, or with tags, fused parts or gaps |, chain 1 of 2): as above
# Sequence of FOS;NFE2L1 (Q14494 other isoform, or with tags, fused parts or gaps |, chain 2 of 2): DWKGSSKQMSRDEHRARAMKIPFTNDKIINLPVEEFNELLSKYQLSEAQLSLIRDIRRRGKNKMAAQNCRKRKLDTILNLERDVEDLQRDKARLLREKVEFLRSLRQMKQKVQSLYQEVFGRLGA
Sequence,binding signal (JUNB;BATF2),binding signal (JUNB;CREBZF),binding signal (BATF;HLF),binding signal (BATF;NFIL3),binding signal (FOSL1;CEBPE),binding signal (FOSL1;FOSL1),binding signal (FOSL1;NFE2),binding signal (FOS;BATF),binding signal (FOS;FOSL1),binding signal (FOS;NFE2),binding signal (FOS;NFE2L1),binding signal (FOS;MAFB),binding signal (FOS;BATF2),binding signal (FOS;CREB3),binding signal (FOS;CREB3L3),binding signal (ATF5;CEBPE),binding signal (ATF5;JUNB),binding signal (ATF5;BATF),binding signal (ATF5;FOS),binding signal (ATF5;CREB3L1)
ATGACGCAAT,0.00872 relative CSI intensity (max = 1),0.0122 relative CSI intensity (max = 1),0.105 relative CSI intensity (max = 1),0.155 relative CSI intensity (max = 1),0.0294 relative CSI intensity (max = 1),0.0097 relative CSI intensity (max = 1),0.18 relative CSI intensity (max = 1),0.00539 relative CSI intensity (max = 1),0.0408 relative CSI intensity (max = 1),0.0862 relative CSI intensity (max = 1),0.49 relative CSI intensity (max = 1),0.0613 relative CSI intensity (max = 1),0.00476 relative CSI intensity (max = 1),0.0275 relative CSI intensity (max = 1),0.00168 relative CSI intensity (max = 1),0.245 relative CSI intensity (max = 1),0.00597 relative CSI intensity (max = 1),0.00602 relative CSI intensity (max = 1),0.024 relative CSI intensity (max = 1),–
ATGACGTAAT,0.0936 relative CSI intensity (max = 1),0.0382 relative CSI intensity (max = 1),0.71 relative CSI intensity (max = 1),0.786 relative CSI intensity (max = 1),0.00904 relative CSI intensity (max = 1),0.0331 relative CSI intensity (max = 1),0.129 relative CSI intensity (max = 1),0.0179 relative CSI intensity (max = 1),0.0348 relative CSI intensity (max = 1),0.0286 relative CSI intensity (max = 1),0.12 relative CSI intensity (max = 1),0.0637 relative CSI intensity (max = 1),0.0531 relative CSI intensity (max = 1),–,0.0238 relative CSI intensity (max = 1),0.189 relative CSI intensity (max = 1),0.0445 relative CSI intensity (max = 1),0.0375 relative CSI intensity (max = 1),0.00734 relative CSI intensity (max = 1),0.00877 relative CSI intensity (max = 1)
CCTGACGTCA,0.0149 relative CSI intensity (max = 1),–,0.0974 relative CSI intensity (max = 1),–,0.00153 relative CSI intensity (max = 1),0.0039 relative CSI intensity (max = 1),0.0335 relative CSI intensity (max = 1),0.0057 relative CSI intensity (max = 1),–,0.00384 relative CSI intensity (max = 1),–,0.0128 relative CSI intensity (max = 1),0.00375 relative CSI intensity (max = 1),0.0122 relative CSI intensity (max = 1),–,0.073 relative CSI intensity (max = 1),0.0543 relative CSI intensity (max = 1),0.0188 relative CSI intensity (max = 1),0.0125 relative CSI intensity (max = 1),0.00567 relative CSI intensity (max = 1)
ATGACGTCAT,1 relative CSI intensity (max = 1),1 relative CSI intensity (max = 1),0.814 relative CSI intensity (max = 1),1 relative CSI intensity (max = 1),0.0518 relative CSI intensity (max = 1),1 relative CSI intensity (max = 1),0.466 relative CSI intensity (max = 1),1 relative CSI intensity (max = 1),0.96 relative CSI intensity (max = 1),0.106 relative CSI intensity (max = 1),0.472 relative CSI intensity (max = 1),0.278 relative CSI intensity (max = 1),1 relative CSI intensity (max = 1),1 relative CSI intensity (max = 1),0.751 relative CSI intensity (max = 1),0.364 relative CSI intensity (max = 1),1 relative CSI intensity (max = 1),0.864 relative CSI intensity (max = 1),1 relative CSI intensity (max = 1),1 relative CSI intensity (max = 1)
ATGATGCAAT,0.00121 relative CSI intensity (max = 1),0.00786 relative CSI intensity (max = 1),0.179 relative CSI intensity (max = 1),0.0609 relative CSI intensity (max = 1),0.0136 relative CSI intensity (max = 1),0.00963 relative CSI intensity (max = 1),0.12 relative CSI intensity (max = 1),–,–,0.0393 relative CSI intensity (max = 1),0.174 relative CSI intensity (max = 1),0.0246 relative CSI intensity (max = 1),–,0.00378 relative CSI intensity (max = 1),0.00314 relative CSI intensity (max = 1),0.402 relative CSI intensity (max = 1),0.00145 relative CSI intensity (max = 1),0.00475 relative CSI intensity (max = 1),–,0.00221 relative CSI intensity (max = 1)
ATGACGGAAT,–,0.00176 relative CSI intensity (max = 1),–,–,–,–,0.0575 relative CSI intensity (max = 1),–,0.0281 relative CSI intensity (max = 1),0.00162 relative CSI intensity (max = 1),0.00712 relative CSI intensity (max = 1),0.00352 relative CSI intensity (max = 1),–,0.0131 relative CSI intensity (max = 1),0.00582 relative CSI intensity (max = 1),0.047 relative CSI intensity (max = 1),0.00218 relative CSI intensity (max = 1),–,0.0159 relative CSI intensity (max = 1),–
